This is an account of results in PubChem BioAssay (NCI).

Assay [1] can be described thus: NCI Yeast Anticancer Drug Screen. Data for the rad50 strain (AID 155).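 Further: 0% = growth of vehicle-only cultures of the same strain.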 To be noted: S. cerevisiae rad50 strain growth inhibition, active compounds read high. The method in brief:
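Yeast carrying a defined DNA repair defect were exposed to test compounds, and growth was compared with vehicle-treated controls to give percent inhibition.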

Assay [2] is described as follows: NCI Yeast Anticancer Drug Screen. Data for the mec2-1 strain (AID 157). The following applies: S. cerevisiae mec2-1 strain, active compounds read high. Put shortly: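 mec2-1 yeast strain, carrying an alteration in DNA damage repair or cell cycle control, was exposed to compounds; growth inhibition was measured relative to vehicle-treated controls.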
A short description of assay [3]: NCI Yeast Anticancer Drug Screen. Data for the sgs1 mgt1 strain (AID 161).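 Further: 0% = growth of cultures given vehicle only.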 To be noted: S. cerevisiae sgs1 mgt1 strain, active compounds read high. The method in brief: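 Growth of a repair-deficient yeast mutant was monitored after compound treatment and expressed as inhibition relative to vehicle-treated cultures.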
Assay [4] is described as follows: NCI Yeast Anticancer Drug Screen. Data for the cln2 rad14 strain (AID 165).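 Further: 0% = growth equal to vehicle treated cultures.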 The following applies: S. cerevisiae cln2 rad14 strain, active compounds read high. Put shortly:
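Yeast carrying cln2 and rad14 alterations (cell cycle control and DNA damage repair) were exposed to compounds. Growth inhibition was measured against vehicle-treated controls.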

A short description of assay [5]: NCI Yeast Anticancer Drug Screen. Data for the mlh1 rad18 strain (AID 175). To be noted: S. cerevisiae mlh1 rad18 strain growth inhibition, active compounds read high. Put shortly:
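Growth inhibition of the yeast strain was measured after compound exposure and expressed relative to vehicle-treated controls. The strain carries defined defects in DNA damage repair.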

A short description of assay [6]: NCI Yeast Anticancer Drug Screen. Data for the bub3 strain (AID 167). To be noted: S. cerevisiae bub3 mutant strain, active compounds read high. The method in brief: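 Compounds were applied to a genetically altered yeast strain carrying a cell-cycle control defect. Growth inhibition was scored against vehicle-treated controls.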
Where [7] appears, read: at 5.0 µM (retest, dose inferred, filed as 0.5).
Where [8] appears, read: at 50.0 µM (retest, dose inferred, filed as 5.0).

This is part of a sample that, as a whole, favours compounds with a hit. Of some 79,000 tested, about 15% had one in any assay. A number with no mark means an inactive call. Calls of active or inactive are those of the source. No stated cut-off is given here; in the data, active means growth inhibition above about 70%; inactive means the rest.

With `CC(C)(Sc1cc(Cl)c(Cl)c(Cl)c1)C(=O)OCCN1CCOCC1`, the growth inhibition in assay [1] (setting [7]) was 78% (active); in assay [1] (setting [8]), 98% (active); in assay [1] (at 50.0 µM), 98.2% (active); in assay [2] (setting [7]), 77% (active); in assay [2] (setting [8]), 98% (active); in assay [2] (at 50.0 µM), 99.6% (active). In addition, the growth inhibition is 87% (active) in assay [3] (setting [7]); 98% (active) in assay [3] (setting [8]); 99.4% (active) in assay [3] (at 50.0 µM); 59% in assay [4] (setting [7]); 96% (active) in assay [4] (setting [8]); 98.3% (active) in assay [4] (at 50.0 µM). The values for the growth inhibition in assay [5] (setting [7]), in assay [5] (setting [8]) and in assay [5] (at 50.0 µM) were 67%, 98% (active) and 97.5% (active), respectively.
On to `COC(=O)c1cc2c(c(C(=O)OC)c1O)C(=O)C=CC2=O`, for which the growth inhibition is 2% in assay [1] (setting [7]); 78% (active) in assay [1] (setting [8]); 84.5% (active) in assay [1] (at 50.0 µM); 8% in assay [2] (setting [7]); 95% (active) in assay [2] (setting [8]); 84% (active) in assay [2] (at 50.0 µM). For the same compound, the growth inhibition in assay [4] (setting [7]) is 10%; in assay [4] (setting [8]) it was 95% (active); in assay [4] (at 50.0 µM), 56.3%; in assay [6] (setting [7]), -2%; in assay [6] (setting [8]), 90% (active); in assay [6] (at 50.0 µM), 69.8%. In addition, the growth inhibition in assay [5] (setting [7]) is -28%; in assay [5] (setting [8]), 95% (active); in assay [5] (at 50.0 µM), 70.6% (active).
As to `C#CC(C)(C)Nc1c2ccccc2nc2ccccc12`, the growth inhibition in assay [1] (setting [7]) is 7%; in assay [1] (setting [8]), 98% (active); in assay [1] (at 50.0 µM), 98.2% (active); in assay [2] (setting [7]), 2%; in assay [2] (setting [8]) it was 97% (active); in assay [2] (at 50.0 µM) it was 94.6% (active). For the same compound, the growth inhibition in assay [3] (setting [7]) was -1%; in assay [3] (setting [8]), 98% (active); in assay [3] (at 50.0 µM), 98.8% (active); in assay [4] (setting [7]) it was 0%; in assay [4] (setting [8]) it was 94% (active); in assay [4] (at 50.0 µM) it was 93.7% (active). Further, the growth inhibition in assay [5] (setting [7]) is 11%; in assay [5] (setting [8]) it was 98% (active); in assay [5] (at 50.0 µM), 98.7% (active).
`OCC(O)C(O)C(O)C(O)C(O)C(/C=N/Nc1ccccc1)=N/Nc1ccccc1` (stereo not drawn): the growth inhibition in assay [1] (setting [7]) was -1%; in assay [1] (setting [8]) it was 81% (active); in assay [1] (at 50.0 µM) it was 55.2%; in assay [2] (setting [7]), -2%; in assay [2] (setting [8]) it was 95% (active); in assay [2] (at 50.0 µM) it was 29.2%. Besides, the growth inhibition in assay [3] (setting [7]) was 0%; in assay [3] (setting [8]) it was 50%; in assay [3] (at 50.0 µM), 35.2%; in assay [6] (setting [7]), 18%; in assay [6] (setting [8]), 95% (active); in assay [6] (at 50.0 µM) it was 56%. The growth inhibition was 8% in assay [5] (setting [7]), 92% (active) in assay [5] (setting [8]) and 66.1% in assay [5] (at 50.0 µM).
Turning to `CC(=O)Nc1ccc(C(=O)n2[nH]c(C)c(/C=C3\C(=O)C=Cc4ccccc43)c2=O)cc1`, the growth inhibition in assay [1] (setting [7]) is 27%; in assay [1] (setting [8]), 100% (active); in assay [1] (at 50.0 µM), 99.2% (active); in assay [2] (setting [7]) it was 19%; in assay [2] (setting [8]) it was 100% (active); in assay [2] (at 50.0 µM) it was 99.5% (active). In addition, the growth inhibition in assay [4] (setting [7]) was -10%; in assay [4] (setting [8]) it was 99% (active); in assay [4] (at 50.0 µM) it was 98.7% (active); in assay [6] (setting [7]) it was 24%; in assay [6] (setting [8]) it was 100% (active); in assay [6] (at 50.0 µM) it was 99.2% (active). Also, the growth inhibition in assay [5] (setting [7]) is 42%; in assay [5] (setting [8]) it was 99% (active); in assay [5] (at 50.0 µM) it was 99% (active).
Consider `CCCCCCCCC1CCNCC1`, for which the growth inhibition in assay [1] (setting [7]) was 39%; in assay [1] (setting [8]) it was 28%; in assay [1] (at 50.0 µM), 85.5% (active); in assay [2] (setting [7]) it was -6%; in assay [2] (setting [8]), 47%; in assay [2] (at 50.0 µM) it was 87.7% (active). For the same compound, the growth inhibition in assay [3] (setting [7]) was 26%; in assay [3] (setting [8]) it was 71% (active); in assay [3] (at 50.0 µM) it was 92.2% (active); in assay [6] (setting [7]), 36%; in assay [6] (setting [8]), 62%; in assay [6] (at 50.0 µM), 90.3% (active). Also, the figures for the growth inhibition in assay [5] (setting [7]), in assay [5] (setting [8]) and in assay [5] (at 50.0 µM) were 20%, 23% and 89.8% (active), respectively.
Turning to `CC1(C)CC([P+](c2ccccc2)(c2ccccc2)c2ccccc2)=NN1`, the growth inhibition was 66% in assay [1] (setting [7]); 91% (active) in assay [1] (setting [8]); 76.2% (active) in assay [1] (at 50.0 µM); 41% in assay [2] (setting [7]); 84% (active) in assay [2] (setting [8]); 77.5% (active) in assay [2] (at 50.0 µM). Moreover, the growth inhibition is 60% in assay [3] (setting [7]); 89% (active) in assay [3] (setting [8]); 79.5% (active) in assay [3] (at 50.0 µM); 48% in assay [4] (setting [7]); 81% (active) in assay [4] (setting [8]); 46% in assay [4] (at 50.0 µM). For the same compound, the growth inhibition was 56% in assay [5] (setting [7]), 83% (active) in assay [5] (setting [8]) and 79.5% (active) in assay [5] (at 50.0 µM).
As to `NNC(=O)c1c(SCc2ccccc2)nc2c3ccccc3ccn12`, the growth inhibition in assay [1] (setting [7]) was 40%; in assay [1] (setting [8]) it was 93% (active); in assay [1] (at 50.0 µM), 51.5%; in assay [2] (setting [7]), 22%; in assay [2] (setting [8]), 83% (active); in assay [2] (at 50.0 µM), 35%. Besides, the growth inhibition in assay [4] (setting [7]) is 24%; in assay [4] (setting [8]) it was 87% (active); in assay [4] (at 50.0 µM) it was 38.8%; in assay [6] (setting [7]), 33%; in assay [6] (setting [8]), 69%; in assay [6] (at 50.0 µM), 39.1%. In addition, the growth inhibition in assay [5] (setting [7]) is 33%; in assay [5] (setting [8]), 93% (active); in assay [5] (at 50.0 µM) it was 81.3% (active).
As to `O=C1C=CC(=O)C(Sc2ccccc2)=C1`, the growth inhibition in assay [1] (setting [7]) was -3%; in assay [1] (setting [8]), 98% (active); in assay [1] (at 50.0 µM) it was 96.8% (active); in assay [2] (setting [7]), 7%; in assay [2] (setting [8]), 99% (active); in assay [2] (at 50.0 µM), 98.9% (active). Also, the growth inhibition in assay [3] (setting [7]) was -4%; in assay [3] (setting [8]), 98% (active); in assay [3] (at 50.0 µM), 89.5% (active); in assay [4] (setting [7]), -14%; in assay [4] (setting [8]), 93% (active); in assay [4] (at 50.0 µM), 93.3% (active). Further, the growth inhibition is -10% in assay [6] (setting [7]); 99% (active) in assay [6] (setting [8]); 94.1% (active) in assay [6] (at 50.0 µM); 24% in assay [5] (setting [7]); 98% (active) in assay [5] (setting [8]); 95.3% (active) in assay [5] (at 50.0 µM).
As to `O=C(NCCN1CCN2Cc3[nH]c4ccccc4c3CC2C1)c1ccc(Cl)cc1` (stereo not drawn), the growth inhibition is 9% in assay [1] (setting [7]); 50% in assay [1] (setting [8]); 51.6% in assay [1] (at 50.0 µM); 10% in assay [2] (setting [7]); 40% in assay [2] (setting [8]); 46.8% in assay [2] (at 50.0 µM). In addition, the growth inhibition is 1% in assay [3] (setting [7]); 50% in assay [3] (setting [8]); 61% in assay [3] (at 50.0 µM); 26% in assay [6] (setting [7]); 53% in assay [6] (setting [8]); 50.5% in assay [6] (at 50.0 µM). Also, the growth inhibition was 8% in assay [5] (setting [7]), 60% in assay [5] (setting [8]) and 53.5% in assay [5] (at 50.0 µM).
Take `CC(=O)OCC1OC(OC(C)=O)C(On2nnc3c(-c4ccccc4)c(C)nn32)C(OC(C)=O)C1OC(C)=O` (stereo not drawn): the growth inhibition in assay [1] (setting [7]) is 0%; in assay [1] (setting [8]), 54%; in assay [1] (at 50.0 µM), 61.5%; in assay [2] (setting [7]) it was -1%; in assay [2] (setting [8]), 71% (active); in assay [2] (at 50.0 µM) it was 35.8%. For the same compound, the growth inhibition is 2% in assay [3] (setting [7]); 76% (active) in assay [3] (setting [8]); 47.8% in assay [3] (at 50.0 µM); 1% in assay [4] (setting [7]); 52% in assay [4] (setting [8]); 41.1% in assay [4] (at 50.0 µM). For the same compound, the growth inhibition in assay [5] (setting [7]) is -3%; in assay [5] (setting [8]), 58%; in assay [5] (at 50.0 µM), 36.2%.
